# High-throughput results: PubChem BioAssay, several laboratories
# An excerpt weighted towards active compounds, which were near 27% of everything screened.
# CYP2C9 inhib = blocks human cytochrome P450 2C9 | P11712 | CYP2C9 Supersomes, luciferin-H conversion, luminescence | inhibition, % at 5 µM | hit rate 20% among 96,000 | AID 777;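 active means blocking of liver enzyme CYP2C9 beyond about 50% at 5 µM, limit read from the data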
# CYP2C19 inhib = human CYP2C19 inhibition. CYP2C19 Supersomes, luciferin-H EGE luminescence, 30 min. inhibition, % at 5 µM. AID 778. hit rate 21% among 96,000. P33261;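 active means CYP2C19 inhibition above a set limit at 5 µM in the primary screen, cut at about 50% in these data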;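 further: plate controls were negative control wells for no effect and 2.5 mM tranylcypromine positive control for full effect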
# EphB4 antag = blocks human EphB4 binding to ephrin-B2; P54760; EphB4 LBD / TNYL-RAW-Alexa532 peptide, fluorescence polarization; inhibition, % at 7 µM; hit rate 0.15% among 97,000; AID 720;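 active means inhibition above the screen-wide mean inhibition plus 3 SD, cut at about 15% in these data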;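 further: 0% = DMSO wells and 100% = excess unlabeled TNYL-RAW peptide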
# Target sequence (P54760 whole entry, looked up, the tested form may be a part): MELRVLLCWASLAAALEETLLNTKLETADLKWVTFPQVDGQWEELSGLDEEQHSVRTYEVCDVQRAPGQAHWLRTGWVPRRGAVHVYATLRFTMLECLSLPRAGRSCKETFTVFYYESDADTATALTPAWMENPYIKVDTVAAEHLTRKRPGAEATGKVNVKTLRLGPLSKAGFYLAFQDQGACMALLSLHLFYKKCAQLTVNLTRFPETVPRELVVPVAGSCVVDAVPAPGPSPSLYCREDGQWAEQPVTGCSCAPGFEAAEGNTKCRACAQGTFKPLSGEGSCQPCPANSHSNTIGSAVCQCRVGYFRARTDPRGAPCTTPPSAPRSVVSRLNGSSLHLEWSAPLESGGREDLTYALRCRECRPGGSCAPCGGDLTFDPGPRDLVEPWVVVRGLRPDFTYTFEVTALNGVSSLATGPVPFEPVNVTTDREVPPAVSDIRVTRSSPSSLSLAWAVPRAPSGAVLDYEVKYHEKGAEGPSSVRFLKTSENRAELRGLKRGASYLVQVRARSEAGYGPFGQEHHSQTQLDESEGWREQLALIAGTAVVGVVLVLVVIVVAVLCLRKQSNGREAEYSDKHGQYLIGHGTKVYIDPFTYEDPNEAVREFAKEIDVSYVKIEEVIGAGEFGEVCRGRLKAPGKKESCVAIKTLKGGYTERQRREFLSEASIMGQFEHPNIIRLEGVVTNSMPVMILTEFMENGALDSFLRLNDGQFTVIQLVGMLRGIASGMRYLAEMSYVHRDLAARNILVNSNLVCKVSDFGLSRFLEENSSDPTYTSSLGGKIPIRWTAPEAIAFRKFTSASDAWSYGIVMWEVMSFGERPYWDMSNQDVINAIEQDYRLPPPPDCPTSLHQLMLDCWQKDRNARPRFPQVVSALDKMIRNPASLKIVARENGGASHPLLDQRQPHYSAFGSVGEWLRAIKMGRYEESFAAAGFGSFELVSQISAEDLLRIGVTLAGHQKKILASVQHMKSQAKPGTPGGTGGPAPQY
# CYP2C9 act = CYP2C9 (human) activation; recombinant CYP2C9, luciferin-H conversion, luminescence; stronger effect = higher value; factor 1 = untreated enzyme, 0 = blocked; activation factor at 5 µM; hit rate 1.4% among 96,000;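 active means activation factor of 2 or more for CYP2C9 at a 5 µM dose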;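 further: 0 = sulfaphenazole-blocked wells and 1 = vehicle-only wells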
# CYP2C19 activ = cytochrome P450 2C19 (human) activation; AID 1025; P33261; 96,000 tested, under 10 active; activation factor at 5 µM; recombinant CYP2C19, luciferin-H EGE luminescence; stronger effect = higher value; 0 = fully inhibited enzyme, 1 = untreated enzyme;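 active means activation factor of at least 2 at 5 µM in the primary screen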;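 further: 0 = wells with 2.5 mM tranylcypromine and 1 = vehicle-only wells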
# The depositor's hits bear a star; x = no result shown.
SMILES,CYP2C9 inhib,CYP2C19 inhib,EphB4 antag,CYP2C9 act,CYP2C19 activ
COC(=O)C(Cc1cnc(Cl)s1)(C(=O)OC)c1ccccc1[N+](=O)[O-],65.0*,93.5*,12.3,0.3,0.1
CCOC(=O)/C=C1\SCC(=O)N1Cc1nnc(-c2ccccc2Br)o1,72.1*,75.5*,-1.2,0.3,0.2
FC(F)(F)c1nnc2ccc(NCn3nnc4ccccc43)nn12,68.5*,43.0,5.2,0.3,0.6
CC1Cc2nc(SCC(=O)NCCc3ccccc3)n(C)c(=O)c2S1 (stereo not drawn),x,x,-2.5,x,x
Cn1c(CNC2CCCCC2)c(C#N)c2ccccc21,29.5,55.1*,5.8,0.7,0.4
CCn1c(N2CCN(CC(=O)c3ccc(OC)cc3)CC2)nc2ccccc21,3.5,34.0,-4.6,1,0.7
Cc1ccc(Cl)cc1N1CCN(Cc2nnnn2C2CCCCC2)CC1,57.6*,43.7,0.6,0.4,0.6
CC(=O)c1cccc(Nc2nc(-c3cccc([N+](=O)[O-])c3)cs2)c1,57.4*,31.7,-4.8,0.4,0.7
COC(=O)c1cc(-c2ccc(Br)cc2)n[nH]1,16.6,69.4*,-2.3,0.8,0.3
CCc1nnc2sc(-c3ccc(NC(=O)c4ccco4)cc3)nn12,9.2,7.2,0.0,0.9,0.9
Cc1cc(N2CCCC2)nc(SCC(=O)c2ccccc2)n1,x,x,2.4,x,x
Nn1c(SCC(=O)Nc2ccc3c(c2)OCO3)nnc1-c1ccncc1,21.9,-2.0,3.8,0.8,1
CCOC(=O)CC(=O)CSc1nc2ccccc2c(=O)n1-c1ccc(C(=O)N2CCOCC2)cc1,72.7*,85.5*,4.5,0.3,0.1
CC1CN(C(=O)Cc2ccc(-c3ccccc3)cc2)CC(C)O1 (stereo not drawn),56.7*,57.9*,-2.4,0.4,0.4
CCOc1ccc(N/C=C/C(=O)c2ccc(C)cc2)c([N+](=O)[O-])c1,-80.3,22.9,-4.6,1.8,0.8
COC(=O)[C@H](C)NC(=O)Nc1cc(Cl)ccc1C,37.8,46.6,1.4,0.6,0.5
Cn1c(CN2CCC(C(N)=O)CC2)c(C#N)c2ccccc21,x,x,5.0,x,x
CC(c1ccccc1)N1C(=O)c2ccccc2C1O (stereo not drawn),7.6,66.0*,-0.2,0.9,0.3
COc1ccccc1C(=O)Nc1ccc2oc(-c3ccc(F)cc3)nc2c1,-40.0,31.1,-8.9,1.4,0.7
COc1ccc(Cl)cc1N(CC(=O)Nc1ccc2c(c1)OCO2)S(C)(=O)=O,85.9*,94.9*,0.0,0.1,0.1
COC(=O)c1ccc(NC(=O)c2ccc3c(c2)OCO3)cc1,-2.0,-0.1,-8.4,1,1
O=C(NCc1cccnc1)c1ccc(S(=O)(=O)N2CCCCC2)cc1,46.8,61.3*,-10.0,0.5,0.4
COc1cccc(-c2nn(C)c3sc(C(=O)N4CCN(c5ccccn5)CC4)cc23)c1,80.2*,42.5,x,0.2,0.6
CCCN1C(=O)SC(CC(=O)Nc2ccccc2)C1=O (stereo not drawn),50.3*,88.8*,-0.6,0.5,0.1
C=CCOc1ccc(CNn2c(C)n[nH]c2=S)cc1OC,9.7,61.0*,2.1,0.9,0.4
SMILES,CYP2C9 inhib,CYP2C19 inhib,EphB4 antag,CYP2C9 act,CYP2C19 activ
CC(=O)Nc1cc2nn(-c3ccccc3)nc2cc1Cl,5.5,12.5,5.5,0.9,0.9
Cc1nn(C)c(Oc2cccc(Cl)c2)c1C(=O)Nc1ccc(F)cc1,9.8,39.8,6.8,0.9,0.6
CCOC(=O)C(C(=O)OCC)N(C#N)c1nc(OC)nc(N(C)C)n1,-67.8,4.1,5.5,1.7,1
Cc1c(C(=O)N2CCOCC2)sc2ncn(CC(=O)N3CCC(C)CC3)c(=O)c12,-1.0,0.4,x,1,1
CCOC(=O)N1CCC(N2C(=O)c3ccccc3C2Nc2ccccc2)CC1 (stereo not drawn),79.9*,64.9*,4.5,0.2,0.4
Cc1ccc(CNC(=O)CS(=O)Cc2nc(-c3ccccc3C)oc2C)cc1 (stereo not drawn),23.7,40.5,6.3,0.8,0.6
COCc1nnc(NS(=O)(=O)c2ccc([N+](=O)[O-])cc2)s1,82.1*,-20.3,0.3,0.2,1.2
CC(C)c1nnc(NC(=O)c2cccnc2)s1,8.2,-6.6,1.9,0.9,1.1
Nc1nc(CN2CCN(Cc3ccccc3)CC2)nc(Nc2ccc3c(c2)OCCO3)n1,14.6,9.3,-0.8,0.9,0.9
CCc1ccc(CN/C=C/C(=O)c2ccc(Br)cc2)cc1,2.1,1.3,-1.9,1,1
